Assay outcomes (PubChem BioAssay)
Only some compounds are listed: those with a hit (about 5.7% of all), similar ones and a draw of the others.
NPSR antag: qHTS Assay for Antagonists of the Neuropeptide S Receptor: cAMP Signal Transduction; Potency, µM (series often up to 38.3 µM), hits mostly inhibitors; 1% of 220,000 active; AID 1461, 2008; CHO-NPSR cells, cAMP TR-FRET, antagonist mode; also: nearly all actives have a fitted effect of over 50% in size
RORgamma inh: qHTS for inhibitors of ROR gamma transcriptional activity; Nuclear receptor ROR-gamma (Mus musculus), P51450; Drosophila S2 Gal4-RORgamma UAS-luciferase reporter, 20 h; Potency, µM (top dose mostly 53.6 µM), actives largely listed as inhibitors; 5.4% of 310,000 active; AID 2551, 2010; also: nearly all actives have a fitted effect of over 60% in size
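Stable Schneider cell line, Gal4 DNA-binding domain fused to ROR gamma, UAS-luciferase. Cmpd 1 hr RT → CuSO4 700 uM final → 20 hr RT → luciferase reagent 10 min → luminescence.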
Gal4-VP16 FLuc: VP16 counterscreen qHTS for inhibitors of ROR gamma transcriptional activity. Drosophila S2 Gal4-VP16 UAS-luciferase, luminescence, 20 h. Potency, µM (series often up to 53.6 µM), most hits filed as inhibitors. 3.5% of 310,000 active. AID 2546, 2010;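 also: Gal4-VP16 expression switched on by copper sulfate through the metallothionein promoter; nearly all actives have a fitted effect of over 50% in size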
B2AR arrestin: qHTS assay of beta-arrestin-biased ligands of beta2-adrenergic receptor; Beta-2 adrenergic receptor (Homo sapiens), P07550; beta-arrestin recruitment to beta2AR, cell-based reporter; Potency, µM (doses to about 46.1 µM), usual class: activators; 0.02% of 330,000 active; AID 492947, 2010; also: nearly all actives have a fitted effect of over 65% in size
Target sequence (P07550 whole entry, looked up): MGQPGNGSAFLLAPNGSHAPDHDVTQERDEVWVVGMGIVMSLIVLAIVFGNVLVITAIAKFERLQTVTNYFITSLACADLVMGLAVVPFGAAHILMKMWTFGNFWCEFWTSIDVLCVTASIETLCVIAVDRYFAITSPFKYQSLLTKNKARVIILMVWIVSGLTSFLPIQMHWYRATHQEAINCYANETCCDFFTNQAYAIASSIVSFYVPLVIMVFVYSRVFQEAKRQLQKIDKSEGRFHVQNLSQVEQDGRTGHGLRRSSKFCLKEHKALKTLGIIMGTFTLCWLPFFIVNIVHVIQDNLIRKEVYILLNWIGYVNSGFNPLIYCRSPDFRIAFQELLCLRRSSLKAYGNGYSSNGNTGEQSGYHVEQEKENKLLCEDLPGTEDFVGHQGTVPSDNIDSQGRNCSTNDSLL
Hits are given with their value; i = inactive; ? = inconclusive; nt = no result shown; ! = not active in a repeat; [ ] = remark or other dose. Calls follow the shape of the dose curve; as a rule, active = well fitted curve in the direction sought with a large enough effect; inconclusive = small, poorly fitted or top-dose-only effect, or another doubt; inactive = no such curve, though single readings can be large; an effect the other way counts as inactive or inconclusive.

SMILES	NPSR antag	RORgamma inh	Gal4-VP16 FLuc	B2AR arrestin
CCOCCCNC(=S)NCCNc1nc2c(C)cccc2cc1C#N	i	0.25µM	3.2µM	i
C=CCn1c(Cc2ccccc2)n[nH]c1=S	i	7.08µM	?	i
C/C(=N\NC(=O)c1cc(-c2cccs2)nc2ccccc12)c1ccccn1	i	0.1µM	0.56µM	i
COc1cccc(NC(=S)N2CCN(C(c3ccccc3)c3ccccc3)CC2)c1	i	4.47µM	8.91µM	i
Cc1ccc(/C=N/NC(=O)c2c(-c3ccccc3)noc2C)c(O)c1	nt	3.16µM	3.16µM	i
NC(=S)N/N=C/c1ccc(-c2ccc([N+](=O)[O-])cc2)o1	i	7.1µM	?	?
O=C(C1=C[C@H](C2CCCCC2)C[C@H](OCc2ccc(CO)cc2)O1)N1CCN(Cc2ccccc2)CC1	?	i	i	i
CC(C)(C)C1CCc2c(sc(NC(=O)c3cc(C4CC4)on3)c2C#N)C1 (stereo unspecified)	i	5.62µM	?	i
CN(C)S(=O)(=O)c1cccc(NC(=O)CSc2cccc3cccnc23)c1	nt	10µM	?	i
COc1cccc2cc(C(C)N(CCCN3CCOCC3)C(=S)Nc3cc(C)ccc3C)oc12 (stereo unspecified)	i	11.2µM	i[10 µM]	i
CC(C)NC(=O)c1ccc2c(=O)n(C3CCCC3)c(=S)[nH]c2c1	i	0.1µM	?	i
O=C(N[C@@H](Cc1ccccc1)C(=O)OCC(=O)N1CCOCC1)c1cccs1	i	i	i	i
C[C@@H](c1ccccc1)N1C(=O)[C@@H]2[C@H]3C(=CC[C@H]2C1=O)C(=O)[C@H]1O[C@H]1[C@H]3O	nt	3.55µM	?	nt
CCCNC(=O)NC(=O)CSc1nc2cc(C(=O)OC)ccc2c(=O)n1-c1ccccc1	i	i	?	i
CC(C)(C)OC(=O)NCCCC[C@H](NC(=O)c1[nH]cnc1C(=O)Nc1ccc(CNC(=O)OC(C)(C)C)cc1)C(=O)OC(C)(C)C	i	?	i	i
Cc1cc(Cn2cnc3c2C[C@@H](C(=O)O)N(C(=O)C(c2ccccc2)c2ccccc2)C3)ccc1N(C)C	nt	i	i	nt
CCN(CC)c1ccc(/C=N/Nc2nc(C)cc(=O)[nH]2)c(O)c1	i	5.01µM	3.16µM	i
CCCn1c(SCN2C(=O)c3ccccc3C2=O)nc2cc(Cl)ccc2c1=O	?	10µM	?	i
CCn1c(COc2cccc(C)c2C)nnc1SCC(=O)N1CCN(c2ccc(OC)cc2)CC1	i	i	0.891µM	i
Cc1ccc2nc3c(cc2c1)c(NC(=O)C(C)(C)C)nn3CC(C)C	nt	i	i	i
Cc1ccc2oc(=O)c(/C=C(\O)c3ccco3)nc2c1	i[7.67 µM]	10µM	?	i
O=C(NCC(c1ccco1)N1CCCC1)c1ccc(Cl)c(S(=O)(=O)N2CCc3ccccc32)c1 (stereo unspecified)	nt	nt	nt	i
CCN(CC)c1ccc(/C=N/NC(=O)c2ccc(O)cc2)cc1	nt	1.1µM	2.5µM	nt
Cc1cc(/C=C2/C(=O)NN(c3ccccc3)C2=O)c(C)n1-c1cccc(O)c1	i	?	16µM	i
CCOc1cc([N+](=O)[O-])cc(/C=N/NC(=O)c2c(-c3ccccc3)noc2C)c1O	nt	0.631µM	0.631µM	i
SMILES	NPSR antag	RORgamma inh	Gal4-VP16 FLuc	B2AR arrestin
O=C(NN=C1CCCCCC1)c1cccs1	nt	i	i	i
COc1ccccc1NCC(=O)N/N=C/c1c(O)ccc2ccccc12	nt	0.89µM	2.8µM	i
CCN(CC)S(=O)(=O)c1ccc(N/N=C/c2ccc(O)cc2O)nc1	i	14µM	?	i
Cc1ccc(C(=O)NC(=S)Nc2cccc(NC(=O)c3ccccc3Cl)c2)cc1[N+](=O)[O-]	i	5.6µM	4µM	i
CCc1ccc(N2C(=O)C(Cl)=C(N3CCOCC3)C2=O)cc1	i	i	13µM	i
O=c1c(O)c(-c2ccccc2)oc2cc(O)ccc12	nt	i	i	nt
S=c1[nH]nc(-c2cccnc2)n1Cc1ccccc1	i	?	?	i
CC(C)n1nnnc1SCC(=O)Nc1cccc(F)c1	nt	i	i	i
N=C1SCC(=O)N1c1ncc(Cc2ccc(F)cc2)s1	?	0.32µM	0.2µM	i
Clc1ccc2ccc3cccnc3c2n1	nt	12.6µM	?	i
CC1CCC(=C(C#N)C(=O)Nc2cccc(Cl)c2)CC1 (stereo unspecified)	i	i	i	i
Cc1ccc(NC(=S)NCc2ccc(S(N)(=O)=O)cc2)c(C)c1	i	i	i	i
CCC(=O)Nc1nnc(-c2ccc(Cl)s2)o1	i	7.1µM	13µM	i
Cc1cccc(NC(=S)N2CCCCCC2)c1C	nt	?	?	i
FC(F)(F)c1ccc(/C=N/n2c(COc3ccccc3)n[nH]c2=S)cc1	nt	?	i	i
CCCCCCCCCCOc1cc(OCCCCCCCCCC)cc(N(CC(=O)O)CC(=O)O)c1	nt	i	i	nt
Cc1ccc(NC(=S)N2CCCC(c3nc4ccc(C)cc4[nH]3)C2)c(C)c1 (stereo unspecified)	i	i	?	i
O=C(Cn1cnc2ccccc2c1=O)N1CCN(c2ccccc2)CC1	i	i	i	i
COc1cc(/C=N/NC(=O)c2cccc([N+](=O)[O-])c2)ccc1O	i	i	i	i
CC1(C)Oc2ccc3ccc(=O)oc3c2C(N2CCCCC2)C1O (stereo unspecified)	i	i	i	i
Fc1ccc2nc(Nc3nc4cc5c(cc4s3)OCCO5)sc2c1	i	11µM	13µM	i
COc1ccc2[nH]cc(CCNc3ncnc4ccc(-c5ccccc5C#N)cc34)c2c1	nt	?	i	nt
Nc1cc(S(=O)(=O)O)ccc1O	nt	i	i	nt
C[C@]12C=CC(=O)N[C@@H]1CC[C@@H]1C2CC[C@]2(C)C(C(=O)Nc3cc(C(F)(F)F)ccc3C(F)(F)F)CC[C@@H]12 (stereo partly specified)	nt	i[10 µM]	i	nt
Cc1cc(C)n(-c2nc(Nc3ccccc3)nc(-n3nc(C)cc3C)n2)n1	i	i	i	i
SMILES	NPSR antag	RORgamma inh	Gal4-VP16 FLuc	B2AR arrestin
O=C(NC(NC(=S)Nc1ccc(Cl)cc1Cl)C(Cl)(Cl)Cl)c1cccc([N+](=O)[O-])c1 (stereo unspecified)	10µM	?	?	i
O=C(Nc1ccccc1F)c1ccc2ncsc2c1	nt	i	i	i
O=C(Nc1nc(-c2ccccn2)cs1)c1ccc(S(=O)(=O)N2CCCCC2)cc1	i	1.6µM	6.3µM	i
Cc1onc(-c2ccccc2)c1C(=O)N/N=C/c1c[nH]c2ccccc12	i	2.82µM	7.08µM	i
O=C(/C=C\C=C/c1ccc2c(c1)OCO2)N1CCCCC1	nt	i	i	nt
COc1ccc(C(=O)NC2=NCCS2)cc1S(=O)(=O)N1CCCCC1C (stereo unspecified)	i	14µM	i	i
Cc1ccccc1CS(=O)(=O)c1ncc(Cl)c(C(=O)Nc2ccc(F)cc2)n1	nt	?	?	i
COc1ccccc1CN1CCC2(CC1)CCN(C(=O)c1csnn1)CC2	nt	i	i	nt
Cc1ccc(C(=O)/C=C/C(=O)c2ccc(C)cc2)cc1	?	5.01µM	?	i
COc1ccccc1-c1nc2n(n1)C(c1ccccc1Cl)C(C(N)=O)=C(C)N2 (stereo unspecified)	i	i	i	i
